Reference: PubChem BioAssay AID1159580 (chemical genetic matrix, 2015)
The campaign covered roughly 5,500 compounds. About 2,000 (36%) were called active. Inconclusive results (about 18%) are left out. Cut-off read from the data, not from the text of the source: active = normalized growth mostly below about 0.91 (no sharp cut-off); inconclusive = no clear call, values can overlap the other calls; inactive = mostly above about 0.92. This is one part of the list.

Assay: chemical genetic growth profiling, strain panel (AID 1159580);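 note: tested at 20 µM; growth read once vehicle control cultures reached saturation at 30 °C; 1 = growth at the plate median or of vehicle wells; lower values mean less growth of the strain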
Conditions: S. cerevisiae deletion strains, growth OD

Measured: normalized growth

CC1=NN=C(c2ccc(N)cc2)c2cc3c(cc2C1)OCO3
inactive: locus YAL013W, strain DEP1, hits give low values 0.989 | locus YAL040C, strain CLN3, hits give low values 0.968 | locus YCL061C, strain MRC1 (second series), hits give low values 0.991 | locus YDR363W, strain ESC2, hits give low values 0.986 | locus YER002W, strain NOP16, hits give low values 0.967 | locus YMR263W, strain SAP30, hits give low values 0.996 | locus YMR307W, strain GAS1, hits give low values 1 | locus YNL128W, strain TEP1, hits give low values 0.983 | locus YNL153C, strain GIM3, hits give low values 0.957 | locus YNL175C, strain NOP13, hits give low values 0.968 | locus YNL197C, strain WHI3, hits give low values 0.964 | locus YNL224C, strain SQS1, hits give low values 0.989 | locus YOR083W, strain WHI5 (second series), hits give low values 0.936 | locus YPL055C, strain LGE1, hits give low values 0.984

Cc1nnc2n1N=C(c1ccc(CC(C)C)cc1)C(C)S2 (stereo not given)
inactive: locus YAR019C, strain CDC15, hits give low values 0.971 | locus YBL105C, strain PKC1, hits give low values 0.975 | locus YBR135W, strain CKS1, hits give low values 0.964 | locus YBR136W, strain MEC1, hits give low values 0.975 | locus YBR160W, strain CDC28, hits give low values 0.978 | locus YDL017W, strain CDC7, hits give low values 0.982 | locus YDL028C, strain MPS1, hits give low values 0.972 | locus YDL101C, strain DUN1, hits give low values 0.965 | locus YDL108W, strain KIN28, hits give low values 0.97 | locus YDL132W, strain cdc53, hits give low values 0.972 | locus YDL214C, strain PRR2, hits give low values 0.98 | locus YDR052C, strain DBF4, hits give low values 0.977 | locus YDR054C, strain cdc34, hits give low values 0.973 | locus YDR226W, strain ADK1, hits give low values 0.966 | locus YDR477W, strain SNF1, hits give low values 0.975 | locus YER123W, strain YCK3, hits give low values 0.941 | locus YER133W, strain GLC7, hits give low values 0.972 | locus YFL009W, strain cdc4, hits give low values 0.971 | locus YFL029C, strain CAK1, hits give low values 0.971 | locus YFR003C, strain YPI1, hits give low values 0.978 | locus YFR019W, strain FAB1, hits give low values 0.986 | locus YFR028C, strain CDC14, hits give low values 0.969 | locus YGR040W, strain KSS1, hits give low values 0.979 | locus YGR052W, strain FMP48, hits give low values 1.05 | locus YGR092W, strain DBF2, hits give low values 0.971 | locus YHR030C, strain SLT2, hits give low values 1.08 | locus YHR079C, strain IRE1, hits give low values 1.05 | locus YHR082C, strain KSP1, hits give low values 1.05 | locus YHR205W, strain SCH9, hits give low values 0.977 | locus YIL147C, strain SLN1, hits give low values 0.964 | locus YJL095W, strain BCK1, hits give low values 1.06 | locus YJL128C, strain PBS2, hits give low values 0.931 | locus YJL157C, strain FAR1, hits give low values 0.983 | locus YJR016C, strain ILV3, hits give low values 0.98 | locus YJR066W, strain TOR1 (second series), hits give low values 0.971 | locus YJR066W, strain TOR1, hits give low values 1.07 | locus YKL048C, strain ELM1, hits give low values 0.979 | locus YKL067W, strain YNK1, hits give low values 0.98 | locus YKL101W, strain HSL1, hits give low values 0.985 | locus YKL193C, strain SDS22, hits give low values 0.972 | locus YKL203C, strain TOR2, hits give low values 1.04 | locus YLR113W, strain HOG1, hits give low values 0.973 | locus YLR133W, strain CKI1, hits give low values 0.985 | locus YLR403W, strain SFP1, hits give low values 0.965 | locus YML070W, strain DAK1, hits give low values 0.968 | locus YMR001C, strain CDC5, hits give low values 0.974 | locus YMR205C, strain PFK2 (second series), hits give low values 0.986 | locus YMR277W, strain FCP1, hits give low values 0.975 | locus YNL006W, strain LST8, hits give low values 0.986 | locus YNL020C, strain ARK1, hits give low values 0.997 | locus YNL161W, strain CBK1, hits give low values 0.977 | locus YNL183C, strain NPR1, hits give low values 1.05 | locus YNL207W, strain RIO2, hits give low values 0.98 | locus YNL222W, strain SSU72, hits give low values 0.97 | locus YNL307C, strain MCK1 (second series), hits give low values 0.97 | locus YOL078W, strain AVO1, hits give low values 0.977 | locus YOL136C, strain PFK27, hits give low values 0.975 | locus YOR061W, strain CKA2, hits give low values 0.972 | locus YOR119C, strain RIO1, hits give low values 0.982 | locus YOR231W, strain MKK1, hits give low values 1.04 | locus YOR329C, strain SCD5, hits give low values 0.98 | locus YPL031C, strain PHO85, hits give low values 0.983 | locus YPL153C, strain RAD53, hits give low values 0.956 | locus YPL204W, strain HRR25, hits give low values 0.96 | locus YPL209C, strain IPL1, hits give low values 0.98 | locus YPL256C, strain CLN2, hits give low values 1.02 | locus YPR025C, strain CCL1, hits give low values 0.969 | locus YPR106W, strain ISR1, hits give low values 0.979 | locus YPR111W, strain DBF20, hits give low values 0.967 | strain NNK1, hits give low values 0.978 | strain TSCII, hits give low values 0.972
